Shiga toxin inh: blocks Shiga toxin action in Vero cells; Vero cells, Shiga toxin protein synthesis inhibition reporter; inhibition, % at 38.7 µM; hit rate 9.2% among 290,000; AID 2315; in the data active = inhibition mostly above about 28%, no sharp cut-off; inactive = mostly below about 43%; also: 0% is about no effect
Giardia FBPA inh: Giardia lamblia aldolase inhibition; purified Giardia FBPA; AID 2451; hit rate 0.71% among 290,000; Potency, µM (highest dose often 59.6 µM), for inactives: top-dose activity, negative = inhibition, most hits filed as inhibitors; also: potency is read from the fitted curve at half-maximal effect; % is scaled to controls: 0 for no effect and ±100 for the full control effect; nearly all actives have a fitted effect of over 55% in size
Target sequence (A8B2U2 whole entry, looked up): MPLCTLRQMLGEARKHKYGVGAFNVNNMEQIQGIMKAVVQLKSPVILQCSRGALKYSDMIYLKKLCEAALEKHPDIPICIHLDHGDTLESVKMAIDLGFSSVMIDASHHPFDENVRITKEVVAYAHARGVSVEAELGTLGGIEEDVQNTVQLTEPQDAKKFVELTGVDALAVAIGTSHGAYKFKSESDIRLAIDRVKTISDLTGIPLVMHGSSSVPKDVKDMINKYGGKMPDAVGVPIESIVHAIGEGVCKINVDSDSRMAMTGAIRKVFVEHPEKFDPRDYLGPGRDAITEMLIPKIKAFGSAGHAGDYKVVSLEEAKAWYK
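Giardia FBPA (40 nM reagent) was preincubated 10 min at RT with compound (up to 57.5 uM final), then substrate plus GAPDH/TPI/NAD/arsenate coupling system with diaphorase/resazurin was added; resorufin fluorescence (525/598 nm) was read after 20 min.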
Pf growth 96h: P. falciparum growth inhibition at 96 hour, primary screen for plastid delayed-death inhibitors | P. falciparum luciferase reporter growth, 96 h | Potency, µM (titrated, usually from 28.7 µM), inactives show top-dose activity change, negative = inhibition, hits mostly inhibitors | hit rate 6.9% among 320,000; also: potency is read from the fitted curve at half-maximal effect; % is scaled to controls: 0 for no effect and ±100 for the full control effect
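Two parasite generations (96 h, 37 C, 5% CO2) of compound exposure in infected erythrocytes (0.05% parasitemia, 2% hematocrit). Luciferase-reporter P. falciparum; decreased luminescence indicates inhibited growth, aimed at apicoplast-acting delayed death.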
NS1 function inh: inhibitors of influenza NS1 protein function | Potency, µM (top dose mostly 46.1 µM), without a hit: top-dose activity, positive = more growth | hit rate 0.4% among 270,000; calls by dose curve; also: potency is read from the fitted curve at half-maximal effect; actives are rising curves; nearly all actives have a fitted effect of over 50% in size
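Growth recovery, yeast-based: influenza A NS1 expressed in S. cerevisiae causes slow growth, and suppressors are detected by OD600. The parent strain without NS1 is used as positive control.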
Pf growth 48h: inhibits P. falciparum growth in the first generation, 48 h; P. falciparum luciferase growth in erythrocytes, 48 h; Potency, µM (series often up to 28.7 µM), without a hit: at the top dose activity change, negative = inhibition, usual class: inhibitors; hit rate 5.9% among 310,000; AID 504832; also: potency is read from the fitted curve at half-maximal effect; % is scaled to controls: 0 for no effect and ±100 for the full control effect
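Luciferase-expressing parasites in RBCs, 2% Hct / 0.1% parasitemia final; RPMI 1640 + 0.5% Albumax; 37 C, 5% CO2, one generation; luminescence read-out, lower signal = inhibition.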
CHX counter: affects cycloheximide protein synthesis inhibition readout, counter-screen; cell reporter, cycloheximide protein synthesis inhibition counterscreen; max response, %; hit rate 12% among 300,000; in the data active = max response mostly above about 13%, no sharp cut-off; inactive = mostly below about 14%; also: read at 38.3 µM for the half of the compounds with a filed dose; 0% is about no effect
An asterisk follows results filed as active; ? = inconclusive; nt = not tested or not shown; [ ] = dose if it differs, or a comment. A selection: hits, their analogues and other compounds. The true share with any hit is near 21%. Unless noted, calls follow the shape of the dose curve; as a rule, active = well fitted curve in the direction sought with a large enough effect; inconclusive = small, poorly fitted or top-dose-only effect, or another doubt; inactive = no such curve, though single readings can be large; an effect the other way counts as inactive or inconclusive.

SMILES	Shiga toxin inh	Giardia FBPA inh	Pf growth 96h	NS1 function inh	Pf growth 48h	CHX counter
CS(=O)(=O)N(Cc1ccco1)CC(O)Cn1cc(C=O)c2ccccc21 (configuration not stated)	-20	0%	?	-2%	nt	-2
Cc1ccc(C)c(N(CC(=O)Nc2ccc(-c3nc4ccc(C)cc4s3)cc2)S(C)(=O)=O)c1	80*	0%	35%	-3%	?	28*
O=C(c1ccco1)N1CCC2(CCCN(Cc3ccccc3)C2)CC1	nt	-2%	nt	nt	nt	nt
Cc1ccc(O)c(C2=NNC(O)(C(F)(F)F)C2)c1 (configuration not stated)	-9	-7%	nt	-12%	13µM*	8
CCCc1cc(=O)[nH]c(NCc2ccc(Cl)cc2)n1	-13	1%	16%	9%	-26%	-3
CC(C)c1ccc(NCCC(=O)c2ccc(Br)cc2)cc1	-8	3%	9.3µM*	-6%	1%	-4
COc1ccc(S(=O)(=O)CCC(=O)NCCc2cccc(C)c2)cc1	-9	2%	?	2%	nt	-5
CC1Oc2ccccc2N(CC(=O)c2ccc(F)cc2)C1=O (configuration not stated)	18	-1%	45%	nt	6%	23
Cc1ncsc1C(=O)Nc1cccc(C(F)(F)F)c1	-6	-2%	11%	-1%	9%	0
CS(=O)(=O)Cc1cccc(C(=O)NN(c2ccccc2)c2ccccc2)c1	7	-16%	1%	-7%	-12%	-4
O=S(=O)(c1ccccc1)N1CCC2(CC1)CN(c1ccncc1)C2	nt	0%	nt	nt	nt	nt
COc1ccc(S(=O)(=O)Nc2ccc(C)cn2)cc1	-11	-8%	7%	18%	31%	2
CC(=C/c1ccccc1)/C=N/NC(=O)c1ccc2nc[nH]c2c1	51*	8%	?	11%	38%	17*
Cc1nc(N2CCOCC2)nc(Oc2ccccc2)c1[N+](=O)[O-]	9	8%	3%	-45%	-5%	1
COC(=O)c1c(NC(=O)c2ccoc2C)sc2c1CCC2	-5	-4%	?	-2%	0%	0
CCCCN1CCCC1CNC(=O)c1cc(C#N)c2ccccc2c1OC (configuration not stated)	-3	-12%	nt	nt	nt	-2
CCOC(=O)c1ccc(N=Cc2nc3ccccc3n2C)cc1	-6	14%	24%	-13%	31%	11
CCCC[C@@H](CN[C@H](C)CNC)NCC1CCC(C(C)(C)C)CC1 (some centres not stated)	-6	?	?	-5%	?	-1
Cc1ccc(/C(N)=N/OC(=O)c2ccc(Cl)cc2Cl)cc1	92*	-7%	-10%	-59%	120%	82*
COc1ccc(C(=O)N(C)CCCC2CCCC2)cc1OC1CCN(C(C)C)CC1	6	-15%	34%	15%	9%	-1
Cc1ccc(-c2nnn3c2nc(Cl)c2ccccc23)cc1	9	4%	34%	nt	39%	20
COc1ccc(NC(=O)n2ncc3c(C)cccc32)cc1OC	63*	9%	4%	-5%	117%	36*
CC1=N[C@@](C)(COC(=O)[C@]2(C)N[C@](C)(CO)CO2)COC1=O	nt	nt	nt	0%	nt	nt
CC(=O)N1CC(C)Sc2ccc(S(=O)(=O)NCCc3cccc(C)c3)cc21 (configuration not stated)	5	4%	1%	-10%	2%	-6
Cc1csc2c(N3CCN(C(=S)Nc4ccc(F)cc4F)CC3)ncnc12	6	-10%	26%	-2%	20%	9
SMILES	Shiga toxin inh	Giardia FBPA inh	Pf growth 96h	NS1 function inh	Pf growth 48h	CHX counter
Oc1[nH]c2ccccc2c1/C=N/N1CCCCC1	-4	-10%	0%	-32%	16%	9
Fc1c(F)c(F)c(N/N=C/c2c[nH]c3ccccc23)c(F)c1F	23	-5%	?	23%	-80%	16*
Cc1nn(-c2ccccc2)c(N)c1C(O)(C(F)(F)F)C(F)(F)F	13	1%	54%	6%	10%	1
COC(=O)CC1C(=O)NCCN1C(=O)CSc1nc2cc(Cl)ccc2o1 (configuration not stated)	-15	2%	11%	0%	0%	-4
O=C(O)c1ccc2c(c1)C(=O)N(c1nccs1)C2=O	20	0%	7%	-6%	3.3µM*	-4
COC(=O)c1ccc2[nH]c3c(c2c1)CC(C)CC3 (configuration not stated)	59*	-4%	?	-5%	29%	36*
COc1ccc(-c2csc(NC(=S)NC(=O)c3ccc(S(=O)(=O)N(C)C)cc3)n2)cc1OC	5	nt	?	13%	13µM*	3
CS(=O)(=O)N1N=C(c2cccs2)CC1c1ccc(F)cc1 (configuration not stated)	51	-16%	-13%	8%	21%	33*
CC(CO)Nc1nc(SCc2ccccc2)nc2sc3c(c12)CCC3 (configuration not stated)	-2	-6%	7.4µM*	6%	?	13
Cc1c(Cl)c([N+](=O)[O-])nn1CC(=O)N1CCCc2ccccc21	-2	0%	?	15%	35%	25*
Cc1ccc2cc(CN(CC(C)C)S(=O)(=O)c3cccc4nonc34)c(=O)[nH]c2c1	-7	nt	10µM*	19%	?	-11
CCS(=O)(=O)c1ccc2oc(Nc3ccc(OC)c(OC)c3)nc2c1	16	-10%	-7%	-2%	-7%	17
Cc1cc(O)c(-c2n[nH]c3c2C(c2cccc(O)c2)N(Cc2cccnc2)C3=O)cc1Cl (configuration not stated)	11	2%	-7%	-11%	-19%	-1
CC1(C)NC(=O)N(CC(=O)OCc2cc(=O)n3cc(Br)ccc3n2)C1=O	-7	4%	31%	nt	35%	3
CC(NC(=O)CN1C(=O)NC2(CCCCCC2)C1=O)c1ccccc1Cl (configuration not stated)	nt	nt	-27%	nt	0%	nt
Cc1ccccc1NC(=O)Nc1cc(-c2ccccc2)nn1C	82*	5%	68%	1%	42%	36*
CCOc1ccc2nc(N3CCC(C(=O)NCCCN4CCOCC4)CC3)sc2c1	56*	-3%	8%	3%	52%	37*
CCOC(=O)/C(C#N)=C1\Nc2ccccc2N=C1N(CC(C)C)CC(C)C	-13	-8%	19%	14%	2.3µM*	4
CC(NC(=O)CCCc1nnc2n(C)c(=O)c3sccc3n12)c1ccccc1 (configuration not stated)	-2	12%	13µM*	6%	15%	1
O=C1Nc2ccccc2C1=Nc1cccc(Cl)c1	-3	-9%	17%	-6%	-6%	-3
CCC1=C(OC(=O)N(CC)CC)N2C(=O)OC(=NCC3CC3)[C@]2(Cc2ccccc2)[C@H]2C1=CC[C@H]1C(=O)NC(=O)[C@H]12	2	-6%	7.4µM*	-4%	10µM*	-2
CCN(CC)C(=O)/C=C/c1ccccc1	nt	nt	80%	nt	81%	nt
Cn1nc(C(F)(F)F)c(/C=N/OC(=O)c2ccccc2Cl)c1SCc1ccccc1Cl	-5	-2%	?	-5%	13µM*	2
COc1ccc(C(C)=O)cc1COC(=O)c1ccc2c(c1)OCCO2	nt	nt	-33%	nt	-19%	nt
O=c1cc(-c2ccc(O)cc2)oc2ccc(O)cc12	54*	7%	205%	nt	133%	55*
